Measurements reported in PubChem BioAssay AID485314 (National Center for Advancing Translational Sciences (NCATS), 2010).
Out of some 340,000 compounds screened, about 4,500 (1.3%) were called active. Another 5% or so got no clear call; they are omitted. Calls come from the whole dose curve; as a rule, active = well fitted inhibition curve with a large enough effect; inconclusive = small, poorly fitted or top-dose-only effect, or another doubt; inactive = no such curve, though single readings can be large or run the other way. The list comes from a sample in which actives are over-represented; it also holds similar structures and randomly drawn compounds. Entries that show only a call come without a potency.

Target: DNA polymerase beta (Homo sapiens) (UniProt P06746)
Test: qHTS Assay for Inhibitors of DNA Polymerase Beta
Conditions: Pol beta primer extension/strand displacement, fluorescence kinetic; series mostly up to 114 µM
Method in brief: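 Homogeneous kinetic assay of primer extension and strand displacement by 10 nM Pol beta, preincubated 15 min at room temperature with compound before 50 nM substrate (final) was added. Read at 0 and 10 min; four-parameter Hill fit.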
Potency is the fitted concentration of half-maximal effect.

Row | SMILES | Potency
1 | COc1cccc(-c2nc(CS(=O)(=O)CC(=O)N3CCN(c4cc(C)ccc4C)CC3)c(C)o2)c1 | inactive
2 | Fc1ccccc1Oc1ncnc2c1oc1ccccc12 | inactive
3 | CCOc1cc(C2C(C(=O)OC)=C(C)NC3=C2C(=O)c2ccccc23)ccc1O (stereo not given) | inactive
4 | CCOc1ccc(-n2c(C)nc3c(cnn3-c3ccc(C)cc3)c2=O)cc1 | inactive
5 | O=C(CSc1nc2ccc(Nc3nc(N4CCOCC4)nc(N4CCOCC4)n3)cc2s1)NCc1ccco1 | inactive
6 | Cc1cccc(Cn2c(SCc3ccc(C(=O)N4CCC(C)CC4)cc3)nc3ccncc32)c1 | inactive
7 | COc1cccc(NC(=O)CN2C(=O)c3ccccc3Sc3ncccc32)c1 | inactive
8 | COc1ccc(-c2nc(SCC(=O)N3CCCCC3C)n[nH]2)cc1 (stereo not given) | inactive
9 | CCCCn1c(CNC(=O)C23CC4CC(CC(C4)C2)C3)nnc1SCC(=O)Nc1ccc(C)cc1 | inactive
10 | CCc1nc(Nc2ccc(NC(C)=O)cc2)c2oc3ccccc3c2n1 | inactive
11 | COCCCn1c(Cc2csc(Nc3cccc(Cl)c3)n2)nnc1SCC(=O)OC1CCCCC1 | 44.7 µM (active)
12 | O=C(Nc1ccc(Oc2ccccc2)cc1)C1CCN(S(=O)(=O)c2ccc(Cl)cc2)CC1 | inactive
13 | O=C(Nc1ccc(S(=O)(=O)Nc2nccs2)cc1)c1cc(-c2ccncc2)nc2ccccc12 | 15.8 µM (active)
14 | CC(/C=N/NC(=O)c1cc(-c2ccc3ccccc3c2)n[nH]1)=C\c1ccco1 | 12.6 µM (active)
15 | COc1cccc(CNS(=O)(=O)c2ccc3c(c2)CC(C)N3C(=O)C2CCC2)c1 (stereo not given) | inactive
16 | Cc1ccc(Cc2nc3ccccc3nc2SCC(=O)Nc2cccc(C(F)(F)F)c2)cc1 | inactive
17 | CN1C(=O)/C(=C/c2ccco2)SC1=Nc1cccc(C(=O)O)c1 | 17.8 µM (active)
18 | CS(=O)(=O)N(CC(=O)NCc1ccco1)c1ccc2c(c1)OCO2 | 50.1 µM (active)
19 | O=C(Nc1nc2c(s1)CCCC2)c1ccccc1F | inactive
20 | CCOC(=O)c1c(C)[nH]c(CCC(=O)NCCCN2CCN(c3cccc(Cl)c3)CC2)c1C | inactive
21 | Cc1nc(SCCOc2ccc(Cl)cc2)[nH]c(=O)c1Cc1ccccc1 | inactive
22 | CCCn1c2ccccc2c2cnn(CC(=O)N(C)c3ccccc3CC)c(=O)c21 | inactive
23 | CC(C)Nc1nnc(SCC(=O)c2c[nH]c3ccccc23)s1 | inactive
24 | Cc1ccc(N2NC(=O)/C(=C/C=C/c3ccco3)C2=O)cc1C | 35.5 µM (active)
25 | O=C(N/N=C/c1ccco1)c1csc2c1CCCC2 | inactive

Row | SMILES | Potency
26 | CCOc1ccc(-n2c(O)c(/C=N/c3ccnn3Cc3ccncc3)c3ccccc3c2=O)cc1 | inactive
27 | Cc1ccc(N2CC(C(=O)Nc3ccc(S(=O)(=O)N4CCCC4)cc3)CC2=O)cc1C (stereo not given) | inactive
28 | Cc1cccc(NC(=O)CSc2nc(-c3ccco3)cc(C(F)(F)F)n2)c1C | inactive
29 | CCc1ccc(NC(=O)Cn2c(=O)n(CCC(=O)NCc3ccc4c(c3)OCO4)c(=O)c3ccccc32)cc1 | inactive
30 | COc1ccc(C(=O)NCC(c2ccc(N(C)C)cc2)N2CCc3ccccc32)c(OC)c1 (stereo not given) | inactive
31 | CCCCNC(=O)c1c[nH]c2ccc(S(=O)(=O)Nc3ccc(OCC)cc3)cc2c1=O | inactive
32 | COc1cc(OC)c(NC(=O)Cc2ccc(-n3c(C)nc4cccnc43)cc2)cc1Cl | inactive
33 | O=C(Nc1ccc2nc(SCC(=O)N3CCCc4ccccc43)sc2c1)c1ccc(F)cc1 | inactive
34 | O=C(Cc1ccc([N+](=O)[O-])cc1)N/N=C/c1ccco1 | inactive
35 | C=CC1C(OC2OC(CO)C(O)C(O)C2O)OC=C(C(=O)OC)C1CC1CC(=O)CC(CC(=O)CCc2ccc(O)cc2)O1 (stereo not given) | inactive
36 | Cc1cccc(-c2nc(SCc3ccc(Br)cc3)n3[nH]c(=O)cc3n2)c1 | inactive
37 | COc1ccc(CNC(=O)c2ccc(NC(=O)N3CC4CCCN4c4ccccc43)cc2)cc1 (stereo not given) | inactive
38 | CCOC(=O)c1c(C)oc2nc(C)nc(N3CCN(c4ccc(OC)cc4)CC3)c12 | inactive
39 | Cc1cccc(C(C)C)c1NC(=O)C(NS(=O)(=O)c1cccc2nsnc12)c1ccccc1 (stereo not given) | inactive
40 | CC(=O)c1sc2nc(SCC(=O)N3CCCCC3)[nH]c(=O)c2c1C | inactive
41 | CC(C)c1ccc(OCC(=O)N(Cc2ccc(N(C)C)cc2)C2CCS(=O)(=O)C2)cc1 (stereo not given) | inactive
42 | COc1cccc(N2CCN(C(=O)CCCCCn3c(=O)[nH]c4ccccc4c3=O)CC2)c1 | inactive
43 | Cc1ccsc1-c1cc(C(=O)O)c2c(ccc3ccccc32)n1 | inactive
44 | O=C(CSc1nccn1C1CCCC1)Nc1cc(C(F)(F)F)ccc1Cl | inactive
45 | CN(Cc1ccccc1)S(=O)(=O)c1ccc(F)c(C(=O)Nc2cccc(Cl)c2Cl)c1 | inactive
46 | O=C(C1CCC1)N1CCN(c2ccccc2)CC1 | inactive
47 | Cc1ccc(/C=N/NC(=O)CSc2nc3ccccc3o2)cc1 | 44.7 µM (active)
48 | O=C(CC(c1cccs1)N1Cc2ccccc2C1=O)Nc1ccc(F)c(F)c1 (stereo not given) | inactive
49 | COc1cc([C@H](Cc2ccccc2)NC(C)=O)oc(=O)c1 | 17.8 µM (active)
50 | COc1cc(/C=C2/C(=O)NN(c3cccc(Cl)c3)C2=O)cc(Br)c1O | inactive

Row | SMILES | Potency
51 | O=C(Nc1cccc(Cl)c1)c1csnn1 | inactive
52 | Clc1ccccc1CSc1nnc(-c2ccco2)c(-c2ccco2)n1 | 4.47 µM (active)
53 | COc1cccc(C(c2c(O)cc(C)n(Cc3ccco3)c2=O)N2CCN(c3ccccc3)CC2)c1 (stereo not given) | inactive
54 | COc1ccc(Cl)cc1N(C)C(=O)c1cc2c(=O)oc3ccc(C)cc3c2s1 | inactive
55 | CCOc1ccc(-n2c(SCC(=O)NCc3ccccc3)nc3n[nH]c(C)c3c2=N)cc1 | 25.1 µM (active)
56 | CCn1c(SCC(=O)NCc2ccco2)nnc1-c1ccc(N)cc1 | inactive
57 | O=C(CCCN1C(=O)/C(=C/c2ccco2)SC1=S)Nc1ccccc1 | 12.6 µM (active)
58 | COc1ccc(OCC(=O)Nc2nnc(-c3ccco3)s2)cc1 | 17.8 µM (active)
59 | CC1(C)Cc2c(C#N)c(SCc3nc4ccccc4[nH]3)nc(N3CCOCC3)c2CO1 | inactive
60 | Cc1cc(C)cc(NS(=O)(=O)c2ccc3[nH]cc(C(=O)N4CCCCC4)c(=O)c3c2)c1 | inactive
61 | O=C(NNC(=O)c1cc2c(s1)CCCC2)c1ccccc1 | inactive
62 | COC/C=C/C1=CC2=CC(=O)C(C)(OC(=O)CCC(=O)OC)C(=O)C2=CO1 (stereo not given) | 39.8 µM (active)
63 | COc1ccccc1CNC(=O)C(=O)NCC(c1cccs1)S(=O)(=O)c1cccs1 (stereo not given) | inactive
64 | CCCCOc1ccc(CNC(=O)c2ccc3c(c2)N(C)C(=O)C2CCCCN32)cc1 (stereo not given) | inactive
65 | Cc1ccc(CSc2nc3cccnc3n2Cc2ccc(C(=O)NC3CC3)cc2)cc1 | inactive
66 | CCc1ccccc1NC(=O)CSc1nnc(-c2ccccc2)c(-c2ccccc2)n1 | inactive
67 | O=C(COc1ccc(/C=N/NC(=O)c2ccc(O)cc2)cc1)Nc1ccc([N+](=O)[O-])cc1 | 2.24 µM (active)
68 | COc1ccc(CCNC(=O)C(=O)NCC(c2ccco2)S(=O)(=O)c2cccs2)cc1OC (stereo not given) | inactive
69 | CCOC(=O)C1CCN(c2ncnc3c2c(-c2ccccc2)cn3-c2cccc(C)c2)CC1 | inactive
70 | CC(C)(C)OC(=O)NNc1c2ccccc2nc2ccccc12 | inactive
71 | COc1ccccc1CCNC(=O)c1cccn1-c1nnc(N2CCCCC2)s1 | inactive
72 | CCSc1nnc(NC(=O)c2cc(=O)c3cc(C)c(C)cc3o2)s1 | inactive
73 | COc1cccc(CNC(=O)Cc2csc3nc(-c4ccccc4)cn23)c1 | inactive
74 | CCCn1c2ccccc2c2cnn(CC(=O)N3CCCC(C(=O)OCC)C3)c(=O)c21 (stereo not given) | inactive
75 | O=C(COC(=O)c1cnc(Cl)c(Cl)c1)NCc1ccco1 | 25.1 µM (active)

Row | SMILES | Potency
76 | Cc1cccc(C)c1-n1c(C)cc(/C=C2\C(=O)NN(c3ccccc3)C2=O)c1C | inactive
77 | Cc1ccc(OC(=O)CCC(=O)Nc2ccc(Br)cc2)cc1 | inactive
78 | CNc1nnc(-c2ccco2)s1 | inactive
79 | CC(C)c1ccc(NC(=O)Cn2nnc(C(=O)NCCc3ccccc3)c2N)cc1 | 7.94 µM (active)
80 | O=C(CSc1nc(=O)[nH]c2c1CCCC2)Nc1cc(C(F)(F)F)ccc1Cl | inactive
81 | COc1cccc(CNC(=O)CCc2nc(-c3ccc(C)cc3)no2)c1 | inactive
82 | COc1ccc(OC)c(NC(=O)CSc2nc3ccccc3nc2N2CCCCC2)c1 | inactive
83 | O=C(N/N=C/C=C/c1ccco1)c1cccs1 | 25.1 µM (active)
84 | CCC(C)NC(=O)C1c2ccccc2Oc2ccccc21 (stereo not given) | inactive
85 | CCOc1cccc(-c2nn3c(-c4ccccn4)nnc3s2)c1 | inactive
86 | COc1ccc(Nc2ncc3c(n2)CCN(C(=O)OC(C)(C)C)C3)cc1 | inactive
87 | S=c1[nH]nc(-c2cc(-c3ccsc3)n[nH]2)n1-c1ccccc1 | inactive
88 | CCn1cc(C(=O)NCCc2ccccc2)c(=O)c2cc(S(=O)(=O)N3CCCCCC3)ccc21 | inactive
89 | Cc1c(Cl)cccc1NC(=O)N1CCN(C(=O)c2nsc3ccccc23)CC1 | inactive
90 | CCc1nnc(NS(=O)(=O)c2ccc(NC(=S)NC(=O)c3cccs3)cc2)s1 | inactive
91 | Cc1ccc(Nc2c(-c3ccc(Cl)cc3)nc3sccn23)c(C)c1 | inactive
92 | O=C(Nc1nnc(Cc2ccc(Cl)cc2)s1)c1cccnc1 | 22.4 µM (active)
93 | Cc1ccc2nc(/C(C#N)=C/c3ccccc3F)[nH]c2c1 | inactive
94 | COc1ccc(C(=O)Nc2cccc(C(=O)OCc3cc(=O)n4c5c(sc4n3)CCCC5)c2)cc1 | inactive
95 | CCCCNC(=O)CSc1nc2n[nH]c(C)c2c(=N)n1-c1cccc(Cl)c1C | inactive
96 | Cc1ccc(-c2nc3ccccn3c2Nc2c(C)cccc2C)o1 | inactive
97 | Cc1nnc(SCC2=C(C(=O)O)N3C(=O)C(NC(=O)Cn4nc(C)c(Cl)c4C)C3SC2)s1 (stereo not given) | 39.8 µM (active)
98 | COC(=O)c1ccc2c(c1)N(CC(=O)Nc1ccc(C)c(C)c1)C(=O)c1ccccc1S2 | inactive
99 | CC1=C(C)C(=O)OC(C(C)C2CCC3C4CC=C5CC(OC6OC(COC7OC(CO)C(O)C(O)C7O)C(O)C(O)C6O)CC(O)C5(C)C4CCC23C)C1 (stereo not given) | inactive
100 | COc1cc(OC)c(OC)cc1/C=C/c1nc2ccccc2c(=O)n1-c1ccc(Br)c(C)c1 | inactive
